The record followed here is PubChem BioAssay AID1986 (Sanford-Burnham Center for Chemical Genomics, 2009).

The structures appear in SMILES notation. Among all 290,000 compounds or so, about 890 (0.31%) were called active. Cut-off read from the data, not from the text of the source: active = inhibition mostly above about 52% (no sharp cut-off); inactive = mostly below about 76%. This excerpt belongs to a sample that is enriched for actives.

This test can be described thus: cell-free HIV fusion peptide-binding blockers – biochemical, uHTS, fluorescence dequenching, primary screen (AID 1986). The conditions noted are these: 30 min, stronger effect = higher value.

A word on the inhibition: it is the drop in the measured response relative to a control, in per cent. Consider `CC(C)C(=O)Nc1ccc([N+](=O)[O-])cc1Br`, for which, for the setting “at 20 µM”, the inhibition is 1.2% (inactive).

Regarding `O=C(O)CN1C(=O)/C(=C\c2ccccc2OCc2ccc(Cl)cc2)SC1=S`, for the setting “at 20 µM”, the inhibition is 45.9% (inactive).

As to `O=C(Nc1nnc(-c2cccc(F)c2)s1)Nc1ccccc1F`, the inhibition (at 20 µM) is 0.6% (inactive).

Regarding `Cc1ccc(NC2=NCC(=O)N2c2ccc3c(c2)OCCO3)c(C)c1`, the inhibition (at 20 µM) was 0.4% (inactive).

As to `CN1CCN(c2ccc(NC(=O)CSc3nnnn3-c3ccccc3F)cc2)CC1`, the inhibition (at 20 µM) was -0.3% (inactive).

For `O=C(O)c1cccc(Cn2c(Cl)c(/C=N/NC(=O)c3ccccc3Cl)sc2=O)c1`, under “at 20 µM”, the inhibition was 6.2% (inactive).

Consider `COC(=O)c1ccccc1NC(=O)COC(=O)[C@H](C)NC(N)=O`, for which, under “at 20 µM”, the inhibition was -2.5% (inactive).

As for `N#Cc1c(N)sc(=S)c2c1CCCCC2`, the inhibition (at 20 µM) is 50% (active).

Turning to `Cc1cc(NC(=O)COC(=O)CCS(=O)(=O)c2ccc(Cl)cc2)no1`, for the setting “at 20 µM”, the inhibition was 1.1% (inactive).

For the molecule `COCCn1c(SCC(=O)N2CCCc3ccccc32)nnc1-c1ccoc1C`, the inhibition (at 20 µM) is -1.1% (inactive).

In the case of `O=C(O)CSc1cc(C(=O)c2ccccc2O)cn2c(=O)c3c(-c4ccccc4)csc3nc12`, the inhibition (at 20 µM) was 59.6% (active).

With `COC(=O)COc1ccc(C2Nc3c(Cl)ccc(C(=O)O)c3C3C=CCC32)cc1` (centres undefined), under “at 20 µM”, the inhibition is 62.9% (active).

Take `Oc1ccc(Br)cc1Cn1nnc2ccccc21`: where the note is “at 20 µM”, the inhibition was -0.3% (inactive).

Turning to `O=C(CCS(=O)(=O)c1ccc2c(c1)NC(=O)CO2)NCCc1ccc(Cl)cc1`, the inhibition (at 20 µM) is 0.2% (inactive).

Regarding `CCN(CC)c1ccc(/C=N/n2c(C)nc3ccccc3c2=O)cc1`, the inhibition (at 20 µM) is -0.4% (inactive).

Take `CC(CNC(=O)CCS(=O)(=O)c1cc2c(cc1Cl)NC(=O)CO2)c1ccccc1` (centres undefined): the inhibition (at 20 µM) was -0.3% (inactive).

For `Cc1ccc(CNS(=O)(=O)c2ccc(F)c(F)c2)n1C`, the inhibition (at 20 µM) is -1.8% (inactive).

Take `O=C(Nc1cccc(-c2nc3cc(Cl)ccc3o2)c1)C1CCCO1` (centres undefined): the inhibition (at 20 µM) was 1% (inactive).

As for `Cc1cccc(C(=O)N/C(=C/c2ccco2)C(=O)N2CCCCCC2)c1`, the inhibition (at 20 µM) was 0% (inactive).

`Cc1ccc(C2C3CN(C(C)C)CC=C3C(C#N)=C(N)C2(C#N)C#N)cc1` (centres undefined): under “at 20 µM”, the inhibition was 87.6% (active).

For `Cc1c(N2C(=O)/C(=C/c3ccccc3)SC2=S)c(=O)n(-c2ccccc2)n1C`, the inhibition (at 20 µM) was -4.2% (inactive).

For the molecule `C=C1CCN([C@@H](C)C(=O)OCc2cccc(C)c2)S(=O)(=O)c2ccccc21`, the inhibition (at 20 µM) was 1.3% (inactive).

With `CC(C)OCCCNC(=O)NC12CC3CC(CC(C3)C1)C2`, the inhibition (at 20 µM) is 1.1% (inactive).

Take `O/N=C\c1ccc2noc(-c3ccc(Cl)cc3)c2c1`: the inhibition (at 20 µM) is 0% (inactive).

On to `COc1ccc(Nc2nc3ccccc3nc2NS(=O)(=O)c2cccs2)cc1`, for which the inhibition (at 20 µM) is 45.5% (inactive).

Regarding `CC1=CC(=C(C#N)c2nc3ccccc3s2)C=C(C)N1c1ccc(F)cc1F`, the inhibition (at 20 µM) was 22.6% (inactive).

On to `Nc1c(C(=O)NCC2CCCO2)sc2nc3c(c(-c4ccco4)c12)CC/C3=C\c1ccco1` (centres undefined), for which the inhibition (at 20 µM) is 64.6% (active).

As for `CCOC(=O)C1(Cc2ccccc2)CCCN(Cc2cnn(CC)c2)C1` (centres undefined), the inhibition (at 20 µM) was -1.6% (inactive).

For the molecule `NC(=O)C1CCN(C(=O)CN2CCc3ccccc32)CC1`, the inhibition (at 20 µM) was -0.5% (inactive).

Take `N#C/C(=C/c1ccc(N2CCCCC2)o1)C(=O)Nc1ccc(Cl)cc1`: the inhibition (at 20 µM) was 44.8% (inactive).

For `CCC1=NN2C(=N)/C(=C\c3cccn3-c3ccc(C)cc3C)C(=O)N=C2S1`, the inhibition (at 20 µM) was 51% (active).

As for `COc1cc(/C=C2/SC(=Nc3ccc(O)cc3)NC2=O)cc(OC)c1O`, the inhibition (at 20 µM) was -2.4% (inactive).

`Cc1c(N=C2N=C(NC(=O)Nc3ccc(Cl)cc3)c3ccccc32)c(=O)n(-c2ccccc2)n1C`: the inhibition (at 20 µM) was 137% (inactive).

As to `Cc1ccccc1-n1cc(CNCc2c(C(=O)N(C)C)nc3ccc(Cl)cn23)cn1`, where the note is “at 20 µM”, the inhibition was -1.3% (inactive).

As for `CSC1=NSC2=NC(=O)/C(=C/c3coc4ccccc4c3=O)C(=N)N12`, where the note is “at 20 µM”, the inhibition is 91.2% (active).

In the case of `O=C(/C=C/Nc1cccc(F)c1)c1ccco1`, where the note is “at 20 µM”, the inhibition is 1.5% (inactive).

With `CCNc1cc(=O)n(C)c(=O)n1C`, the inhibition (at 20 µM) is 0.1% (inactive).

As for `CCCCCCn1c(=O)[nH]c2nc3cc(N)c(C)cc3nc2c1=O`, under “at 20 µM”, the inhibition was 38.8% (inactive).

With `COc1ccc(C(=O)N/N=C/c2sc3ccccc3c2O)cc1`, where the note is “at 20 µM”, the inhibition was 34.9% (inactive).

As to `COc1cccc(-c2c(C(=O)N/N=C(\C)COc3ccccc3)nnn2-c2nonc2N)c1`, the inhibition (at 20 µM) is -1.6% (inactive).

With `Cc1ccc2c(C(=O)CN3CCCC(C)C3)c(C)[nH]c2c1` (centres undefined), the inhibition (at 20 µM) is -0.5% (inactive).

For the molecule `N#Cc1c(Cl)nc(SCc2ccccc2)nc1-c1ccccc1`, the inhibition (at 20 µM) was -2.7% (inactive).

On to `CCN1C(=O)/C(=C\c2cn(-c3ccccc3)nc2-c2cccnc2)SC1=S`, for which the inhibition (at 20 µM) was 3.5% (inactive).

On to `CCCCOc1ccc(Cc2n[nH]c(=S)n2N)cc1`, for which the inhibition (at 20 µM) was -3.5% (inactive).

As to `O=[N+]([O-])c1nn(-c2ccc3c(c2)OCCO3)n(O)c1=NCc1ccc(F)cc1Cl`, the inhibition (at 20 µM) was 51.7% (active).

On to `CC1C/C(=C/c2ccco2)C(=O)/C(=C/c2ccco2)C1` (centres undefined), for which the inhibition (at 20 µM) was 61.3% (active).

In the case of `CCCn1nc([N+](=O)[O-])c(C(C#N)c2nc3ccccc3o2)c(Cl)c1=O` (centres undefined), the inhibition (at 20 µM) was 51.5% (active).

Turning to `COc1ccccc1N1C(=O)C2C(C(=O)c3ccccc3)=NN(c3ccccc3)C2C1=O` (centres undefined), the inhibition (at 20 µM) was 72.1% (inactive) and the inhibition (measured here: repeat confirmation average inhibition, at 18.6 µM) was 33.6%.

With `NC(=O)C1=C[C@H](c2ccc(C(F)(F)F)cc2)C[C@H](OCCCCO)O1`, where the note is “at 20 µM”, the inhibition is -0.7% (inactive).

As for `Cc1cccc(Nc2nnc(SCC(=O)NCc3cccs3)s2)c1`, the inhibition (at 20 µM) is -0.3% (inactive).

Regarding `CN1CCN(C(=O)CCN2C(=O)c3ccccc3C2=O)CC1`, where the note is “at 20 µM”, the inhibition is -0.4% (inactive).

On to `CN(C)/C=c1\sc2c(C#N)cc(C(=O)c3ccc(Br)cc3)n2c1=O`, for which the inhibition (at 20 µM) was 3.8% (inactive).

Take `CN1C(=S)N(c2cccnc2)C(=O)/C1=C\c1ccc(N(C)C)cc1`: the inhibition (at 20 µM) was 6.7% (inactive).

On to `COc1ccc(Cl)cc1Nc1nc(C)nc2c1nnn2Cc1ccccc1`, for which the inhibition (at 20 µM) was -1% (inactive).

On to `CC1CCN(C(=O)CSc2nc3ccccc3c(=O)[nH]2)CC1`, for which the inhibition (at 20 µM) is -0.9% (inactive).

As to `CN(C)c1ccc(N=Nc2nc3ccccc3n2C)cc1`, under “at 20 µM”, the inhibition was -6% (inactive).

In the case of `O/C(=C\c1nc2ccccc2[nH]1)c1cccs1`, the inhibition (at 20 µM) was 14.3% (inactive).

Turning to `CC(=C\c1ccccc1)/C=C1/SC(=S)N(CCC(=O)O)C1=O`, the inhibition (at 20 µM) was 26.1% (inactive).
